Data: PubChem BioAssay
Values joined by “and” are separate entries in the source; they are usually repeats but may differ in a detail not shown here. Equal entries are not always repeated. Active and inactive are the calls of the source. Unless noted, how the calls were made is not given here.

Assays:
[1] = compounds altering circadian rhythm period length – cell-based, LOPAC library, luminescence reporter (AID 2774); details: circadian reporter cells, at 7 µM, actives lie on both sides;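 further: values are relative to mean of DMSO wells on each plate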
[2] = compounds altering viability of human ES cells (AID 493140); details: human embryonic stem cell survival screen; stronger effect = higher value;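 further: cells exposed to compounds for four days before counting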
[3] = P. berghei load reduction in hepatocytes – cell-based, HepG2, luciferase luminescence, HepG2 viability, primary screen (AID 624349; in the data active means parasite load remaining mostly below about 12%, no sharp cut-off; inactive means mostly above about 10%;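 further: 100% = mean of DMSO negative control wells on the same plate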); details: P. berghei liver stage in HepG2, luciferase luminescence, concentration not given here; parasite load remaining: stronger effect = lower value; viability: measured here: HepG2 viability without parasites
[4] = test system: Hepatitis C virus NS3 helicase; experiment: blockers of NS3h binding to ssDNA – biochemical, fluorescence polarization, LOPAC1280 library, primary screen (AID 687035; in the data active means inhibition above about 37%); details: Purified HCV NS3 helicase, Cy5-dT15 ssDNA binding fluorescence polarization; stronger effect = higher value; concentration not given here
[5] = compounds altering Cy5-DNA-NS3h complex signal – biochemical, LOPAC1280, artefact control for HCV NS3 helicase inhibitor project (AID 687037); details: Cy5-DNA-NS3h complex fluorescence interference counterscreen
[6] = Wnt pathway potentiators raising nuclear beta-catenin – imaging, WNT3A-conditioned medium, mouse C2C12, NPC library, primary screen (AID 1117326; in the data active means nuclear beta-catenin stimulation mostly above about 4.2%, no sharp cut-off; inactive means mostly below about 10%); details: stronger effect = higher value
[7] = signal quenchers or enhancers, Cy5 substrate/SSB – biochemical, NIH Clinical Collection, E. coli SSB, artefact control for HCV NS3 helicase inhibitor project (AID 743268); details: Cy5-oligo bound E. coli SSB, fluorescence interference
[8] = test system: Hepatitis C virus NS3 helicase; experiment: blockers of NS3h binding to DNA – biochemical, fluorescence polarization, NIH Clinical Collection, primary screen (AID 743270); details: NS3 helicase binding to Cy5-dT15 DNA, stronger effect = higher value, concentration not given here
[9] = biological target: Single-stranded DNA-binding protein (Escherichia coli (strain K12)) (UniProt P0AGE0); experiment: SSB-ssDNA binding inhibitors – biochemical, fluorescence polarization, NIH Clinical Collection, counter-screen for HCV NS3 helicase inhibitor project (AID 743271; in the data active means inhibition above about 28%); details: E. coli SSB-DNA binding, stronger effect = higher value, concentration not given here
[10] = compounds distorting NS3 helicase fluorescence signal – biochemical, NIH Clinical Collection, artefact control for HCV NS3 helicase inhibitor project (AID 743272); details: fluorescence interference counterscreen, HCV NS3 helicase assay; stronger effect = lower value;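 further: HCV NS3 helicase with a Cy5 labelled single stranded DNA probe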
[11] = test system: Neuropilin-2 / VEGF-C interaction (human); experiment: small molecules blocking Neuropilin-2/VEGF-C interaction – biochemical, microplate binding format, z-score (AID 743281); details: microplate NRP2/VEGF-C binding assay; stronger effect = lower value

Row | SMILES | period change [1] | survival [2] | parasite load remaining [3] | viability [3] | inhibition [4] | fluorescence ratio (interference) [5] | nuclear beta-catenin stimulation ([6]; at 10 µM) | nuclear beta-catenin stimulation ([6]; stimulation, at 2 µM) [%] | fluorescence ratio [7] | inhibition [8] | inhibition [9] | fluorescence ratio [10] | z-score [11] | outcome [11]
1 | CO[C@@]1(NC(=O)CSCC#N)C(=O)N2C(C(=O)O)=C(CSc3nnnn3C)CS[C@@H]21 | -0.07 h (inactive) | 4.83 (inactive) | 86% (inactive) | 102% | -5% (inactive) | 1 (inactive) | 0.4% (inactive) | 0.7 |  |  |  |  |  | 
2 | NC(N)=Nc1nc(CSCC/C(N)=N/S(N)(=O)=O)cs1 | -0.03 h (inactive) | 16.5 (inactive) |  |  |  |  | 0.9% (inactive) | -1.4 | 0.96 (inactive) | 3.56% (inactive) | 6.83% (inactive) | 0.9 (inactive) | -0.254 (inactive) | 
3 | COCCCC/C(=N\OCCN)c1ccc(C(F)(F)F)cc1 | -0.015 h (inactive) | 6.67 (inactive) | 94.5% (inactive) | 63.8% |  |  | 0.8% (inactive) | 0.4 |  |  |  |  |  | inactive
4 | COc1cc2nc(N3CCN(C(=O)C4COc5ccccc5O4)CC3)nc(N)c2cc1OC (configuration not stated) | 0.11 h (inactive) | 4.33 (inactive) |  |  | -4% (inactive) | 1 (inactive) | 38% (inactive) | 2.3 | 1.06 (inactive) | -1.36% (inactive) | -2% (inactive) | 0.9 (inactive) |  | 
5 | C[C@]12C[C@H](O)[C@H]3[C@@H](CCC4=CC(=O)CC[C@@]43C)[C@@H]1CC[C@@H]2C(=O)CO | -0.34 h (inactive) | 6.08 (inactive) |  |  | 0% (inactive) | 1 (inactive) | 0% (inactive) | -1.4 | 1.01 (inactive) | -1.97% (inactive) | 1.97% (inactive) | 0.99 (inactive) |  | 
6 | CCCCCN(CCCCC)C(=O)C(CCC(=O)O)NC(=O)c1ccc(Cl)c(Cl)c1 (configuration not stated) | 0.13 h (inactive) | 1.92 (inactive) | 72.3% (inactive) and 35.5% (inactive) | 92.1% and 74.5% | -5% (inactive) | 0.9 (inactive) | -0.8% (inactive) | -0.1 |  |  |  |  |  | 
7 | COc1cc2nc(N3CCN(C(=O)C4CCCO4)CC3)nc(N)c2cc1OC (configuration not stated) | 0.02 h (inactive) | 3.75 (inactive) |  |  | -3% (inactive) | 1 (inactive) | 0.8% (inactive) | 1.4 | 0.99 (inactive) and 1.03 (inactive) | 0.4% (inactive) and -6.82% (inactive) | -3.18% (inactive) and 1.05% (inactive) | 0.95 (inactive) and 1.02 (inactive) | -0.533 (inactive) | 
8 | Cc1nc2n(c(=O)c1CCN1CCC(c3noc4cc(F)ccc34)CC1)CCCC2 | 0.015 h (inactive) | 5 (inactive) | 83.8% (inactive) and 28.6% (inactive) and 49.1% (inactive) | 76.9% and 60.3% and 97.5% |  |  | 4.2% (inactive) | 4.4 | 1.05 (inactive) | 3.56% (inactive) | 2.21% (inactive) | 1.02 (inactive) | -1.5 (inactive) | 
9 | CCOC(=O)C1=C(C)NC(C)=C(C(=O)OC)C1c1cccc(Cl)c1Cl (configuration not stated) | -0.06 h (inactive) | 15.7 (inactive) |  |  | -1% (inactive) | 1 (inactive) | 35.8% (inactive) | 7.4 |  |  |  |  |  | 
10 | Cc1ccc(C(=O)Nc2ccc(S(=O)(=O)O)c3cc(S(=O)(=O)O)cc(S(=O)(=O)O)c23)cc1NC(=O)c1cccc(NC(=O)Nc2cccc(C(=O)Nc3cc(C(=O)Nc4ccc(S(=O)(=O)O)c5cc(S(=O)(=O)O)cc(S(=O)(=O)O)c45)ccc3C)c2)c1 | 0.03 h (inactive) |  | 42.8% (inactive) and 57% (inactive) | 89.5% and 106% | 96% (active) | 1 (inactive) | -3.6% (inactive) | -0.5 |  |  |  |  |  | 
11 | COc1cc(C(=O)OCCCN2CCCN(CCCOC(=O)c3cc(OC)c(OC)c(OC)c3)CC2)cc(OC)c1OC | -0.025 h (inactive) | 9.25 (inactive) | 44% (inactive) and 120% (inactive) and 14% (inactive) | 47.9% and 91.2% and 76.5% | -3% (inactive) | 1 (inactive) | 1.3% (inactive) | 1.7 |  |  |  |  |  | 
12 | C[C@]12CC[C@@H]3c4ccc(O)cc4CC[C@H]3[C@@H]1CCC2=O | -0.125 h (inactive) | 2.5 (inactive) | 74.7% (inactive) and 24.8% (inactive) | 91.5% and 73.5% | -4% (inactive) | 1 (inactive) | 2.2% (inactive) | -0.2 |  |  |  |  |  | 
13 | CC(C)NCC(O)COc1ccc(CCOCC2CC2)cc1 (configuration not stated) | 0.03 h (inactive) | 8.33 (inactive) |  |  | -6% (inactive) | 0.9 (inactive) | 3.6% (inactive) | 3.7 | 1.03 (inactive) | 5.94% (inactive) | 3.75% (inactive) | 0.95 (inactive) | -0.0183 (inactive) | 
14 | Nc1ccn([C@H]2CC[C@@H](CO)O2)c(=O)n1 | -0.095 h (inactive) | 9 (inactive) | 89% (inactive) and 87.9% (inactive) and 17.9% (inactive) | 73.7% and 72.5% | 0% (inactive) | 1 (inactive) | -1% (inactive) | -1.5 | 1.05 (inactive) | 2.77% (inactive) | -1.64% (inactive) | 1.02 (inactive) | 0.496 (inactive) | 
15 | O=C(CCNNC(=O)c1ccncc1)NCc1ccccc1 | -0.045 h (inactive) | 17.5 (inactive) |  |  | -4% (inactive) | 1 (inactive) | -1% (inactive) | 0.1 | 1.01 (inactive) | 0.66% (inactive) | -1.97% (inactive) | 0.97 (inactive) | -0.136 (inactive) | 
16 | O=C(c1ccc(F)cc1)C1CCN(CCn2c(=O)[nH]c3ccccc3c2=O)CC1 | 0 h (inactive) | 12.7 (inactive) |  |  | 2% (inactive) | 1 (inactive) | 0.6% (inactive) | -1.2 |  |  |  |  |  | 
17 | COc1ccc(C2CNC(=O)C2)cc1OC1CCCC1 (configuration not stated) | -0.065 h (inactive) | 3.92 (inactive) | 73.2% (inactive) and 98.7% (inactive) and 48.7% (inactive) | 91.9% and 79% and 67.5% | -7% (inactive) | 1 (inactive) | -0.2% (inactive) | -0.4 | 1.03 (inactive) | 2.77% (inactive) | -0.1% (inactive) | 0.98 (inactive) | 0.503 (inactive) | 
